# Assay results as given in the supplement of paper PMC10498489.
# Hit rate of the full screen: of about 2,300 compounds, about 330 (14%) showed activity. The list is a sample of the results. Values without a mark were called inactive.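 The calls were made as follows: active = median modified Z-score above 1.96; inactive = 1.96 or below.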
# Tested on: HepG2 Srxn1-GFP reporter cells (+30 nM CDDO-Me)
# Assay: Srxn1-GFP intensity median modified Z-score relative to plate median; higher = stronger NRF2 / oxidative stress reporter activation, active = hit call of the paper
# Details: 10 µM; exposure time: 24h
# How it was run: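 HepG2 Srxn1-GFP BAC reporter cells (20,000 per well, 96-well plates) were co-exposed to an NRF2 activator at 30 nM and compound at 10 μM (≤0.1% DMSO) for 24 h in three replicate plates. After formaldehyde fixation and Hoechst staining, confocal images were analysed per cell for cytoplasmic GFP, excluding images with under 100 cells. The value is the median over replicates of the per-plate modified Z-score of GFP intensity. Scaling used 1.4826 × median absolute deviation.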
row,Compound,Srxn1-GFP intensity median modified Z-score
1,N=c1[nH]cnc2c1ncn2[C@@H]1O[C@H](CO)[C@@H](O)[C@H]1O [euspeclibcmpd2100],-0.0799
2,CCCCC(=O)O[C@]1(C(=O)CO)[C@@H](C)CC2C3CC=C4CC(=O)C=C[C@]4(C)[C@@]3(F)C(O)C[C@@]21C (stereo partly drawn) [euspeclibcmpd36],-0.635
3,Cc1c(C(=O)O)sc(S(=O)(=O)N2CCN(C(=O)CC3CCCC3)CC2)c1C(=O)O,0.344
4,C=C[C@](C)(O)CC[C@@H]1[C@@]2(C)CCCC(C)(C)[C@@H]2CC[C@]1(C)O [euspeclibcmpd2213],2.3 (active)
5,COC(=O)C[C@H]1C(C)(C)[C@@H](OC(C)=O)C2CC3=C4CC(=O)O[C@@H](c5ccoc5)[C@]4(C)CCC3[C@@]1(C)C2=O (stereo partly drawn) [euspeclibcmpd1559],0.833
6,CC1CN(c2c(F)c(N)c3c(=O)c(C(=O)O)cn(C4CC4)c3c2F)C[C@H](C)N1 (stereo partly drawn) [euspeclibcmpd471],-0.142
7,CONC(=O)c1cc(-c2ccccc2)nc2ccccc12,1.04
8,CCc1c2c(nc3ccc(OC(=O)N4CCC(N5CCCCC5)CC4)cc13)-c1cc3c(c(=O)n1C2)COC(=O)C3(O)CC (stereo not drawn) [euspeclibcmpd1960],-0.421
9,O=[N+]([O-])c1ccc(O)c2ncccc12 [euspeclibcmpd1218],-0.363
10,CCNC(=O)CCC(N)C(=O)O (stereo not drawn) [euspeclibcmpd2170],-0.00834
11,CC(=O)O[C@@H]1CC2C(C)(C)C(=O)C=C[C@]2(C)C2CC[C@@]3(C)[C@H](c4ccoc4)OC(=O)C4O[C@]43[C@@]21C (stereo partly drawn) [euspeclibcmpd1359],23.9 (active)
12,Nc1ccc(S(=O)(=O)N=c2cc[nH]n2-c2ccccc2)cc1 [euspeclibcmpd1061],0.53
13,O=C(O)CCCCC1CCSS1 (stereo not drawn) [euspeclibcmpd1157],0.0225
14,N=c1[nH]c(N)ccc1N=Nc1ccccc1 [euspeclibcmpd230],0.85
15,CC(O)CN1CCN(CC(=O)O)CCN(CC(=O)O)CCN(CC(=O)O)CC1 (stereo not drawn) [euspeclibcmpd2179],-0.14
16,CCOC(=O)c1c(C)cc(O)c(C=O)c1O [euspeclibcmpd1571],-0.398
17,CC(=O)O[C@H]1CCC2(C)C3=C(CCC2C1(C)C)[C@]1(C)CCC(C(C)CCC=C(C)C)[C@@]1(C)CC3 (stereo partly drawn) [euspeclibcmpd2332],-0.0515
18,COC1(C)CCC2OC2(C)CCC2C1CC2(C)C (stereo not drawn) [euspeclibcmpd2008],-0.165
